# Hits are enriched below; roughly 2.6% of the tested compounds scored in any of these assays.
# Fam108B inh: mouse Fam108B serine hydrolase inhibitors, primary screen, counter-screen for RBBP9 inhibitor project, biochemical, fluorescence polarization; recombinant Fam108B, FP-Rh probe fluorescence polarization; inhibition, % at 9.51 µM; 300,000 tested, 0.33% active; AID 1947, 2009;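 active = inhibition above the screen mean inhibition plus 3 SD, computed separately per campaign, cut at about 18% in these data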;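 note: inhibitors lower polarization as less probe binds the enzyme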
# SIAE inh: human SIAE inhibitors, primary screen, biochemical, fluorescence polarization, FP-Rh probe, 1536-well HTS; SIAE FP-Rh probe binding; 370,000 tested, 0.69% active; inhibition, % at 9.66 µM; Sialate O-acetylesterase (Homo sapiens), Q9HAT2; AID 1053197, 2014;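 active = inhibition above a cutoff: mean of compounds within the control limits plus 3 SD of those, cut at about 17% in these data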;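 note: 0% = plate median of compound wells and 100% = probe without SIAE protein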
# PRMT1 inh: PRMT1 methyltransferase inhibitors, primary screen, biochemical, fluorescence polarization; Protein arginine N-methyltransferase 1 (Homo sapiens), Q99873; recombinant PRMT1, activity-based probe fluorescence polarization; inhibition, % at 2.79 µM; 370,000 tested, 1.3% active; AID 652257, 2013;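 active = inhibition above about 21% made by adding two undisclosed values, limit read from the data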
# PAD4 FP inh: human PAD4 inhibitors, primary screen, biochemical, fluorescence polarization, 1536-well format. Protein-arginine deiminase type-4 (Homo sapiens), Q9UM07. 330,000 tested, 0.41% active. recombinant PAD4, RCA probe fluorescence polarization. inhibition, % at 6.36 µM. AID 485272, 2010;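 active = percent inhibition above a cutoff equal to the mean of all tested compounds plus 3 SD, cut at about 15% in these data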;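 note: 0% = PAD4 with RCA probe and DMSO and 100% = probe without PAD4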
# TCR-CD3 inh: inhibitors of human TCR-CD3 interaction, primary screen, biochemical, fluorescence, TAMRA-labeled TCR probe; T-cell receptor (TCR); inhibition, % at 9.4 µM; 360,000 tested, 0.37% active; AID 651800, 2012; in the data active = inhibition above about 19%;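 note: recombinant mutant TCR 2C K166C tagged with TAMRA read by polarization; 0% = receptor in buffer alone and 100% = receptor with positive control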
# PME-1 primary: PME-1 inhibitors via competitive probe labeling, primary screen, biochemical, fluorescence polarization, FP-Rh probe, HTS | recombinant PME-1 | inhibition, % at 5.9 µM | 320,000 tested, 0.53% active | AID 2130, 2009;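 active = inhibition above the campaign mean of all compounds plus 3 SD, cut at about 26% in these data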;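 note: competitive labeling of PME-1 active site by serine hydrolase directed probe; 0% = PME-1 with DMSO and 100% = wells lacking PME-1 enzyme; inhibitors block probe labeling so polarization falls and inhibition rises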
# Target sequence (Q9Y570 whole entry, looked up): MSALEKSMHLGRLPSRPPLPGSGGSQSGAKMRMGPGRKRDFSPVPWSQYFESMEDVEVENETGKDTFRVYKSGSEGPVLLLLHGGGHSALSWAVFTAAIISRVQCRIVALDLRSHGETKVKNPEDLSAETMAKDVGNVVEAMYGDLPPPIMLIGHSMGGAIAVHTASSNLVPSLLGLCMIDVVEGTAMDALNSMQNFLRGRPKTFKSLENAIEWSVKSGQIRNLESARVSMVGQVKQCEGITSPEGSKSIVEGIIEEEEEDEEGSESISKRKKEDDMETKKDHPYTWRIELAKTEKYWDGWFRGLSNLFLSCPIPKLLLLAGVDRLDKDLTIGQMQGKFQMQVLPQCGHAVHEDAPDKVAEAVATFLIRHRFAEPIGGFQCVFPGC
# PRMT1 confirm: PRMT1 methyltransferase inhibitors, confirmation, biochemical, fluorescence polarization, triplicate | recombinant His-PRMT1, activity-based probe fluorescence polarization | shares compounds with PRMT1 inh | 3,300 tested, 42% active | inhibition, % at 2.79 µM | AID 687036, 2013;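 active = mean inhibition across replicates above the hit cutoff derived for the earlier primary screen, cut at about 22% in these data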
# * hit, by the source's call; . = no result given.
SMILES,Fam108B inh,SIAE inh,PRMT1 inh,PAD4 FP inh,TCR-CD3 inh,PME-1 primary,PRMT1 confirm
C=CCn1cccc(C(=O)Nc2ccc(Cl)cc2)c1=O,-2.6,1.2,-4.0,-0.7,7.8,-6.3,.
Cc1cc(Br)cn2c(Cc3cccc(Cl)c3)c(-c3ccco3)nc12,.,-7.3,43.7*,.,6.6,.,18.3
CC(=O)Nc1ccc(S(=O)(=O)NCCSCc2c(Cl)cccc2Cl)cc1,-7.7,-14.9,3.7,-0.2,-0.4,-7.7,.
CCOC(=O)C(C(C)=O)c1c(Br)c(O)c(O)c2c(C(=O)c3ccc(C)cc3)coc12 (centres undefined),6.0,-3.6,40.5*,2.4,-0.9,0.0,17.9
CSCCC(c1nc2ccccc2[nH]1)n1c(=O)c(-c2ccco2)nc2ccccc21 (centres undefined),.,-2.9,45.1*,.,-7.2,.,15.6
COc1ccc(N2C(=O)CC(SCCc3nc4ccccc4[nH]3)C2=O)cc1 (centres undefined),2.5,2.5,26.3*,6.3,3.7,7.1,-1.7
CCc1ccccc1NC(=O)CSc1nnc([C@@H](N)Cc2ccccc2)o1,-4.5,0.4,42.9*,3.0,8.7,0.9,28.1*
C=CCNc1nnc(SC2CC(=O)N(c3ccc(OC)cc3)C2=O)s1 (centres undefined),-1.1,-5.0,83.5*,0.5,-8.0,0.8,72.2*
COc1ccc(NC(=S)NNS(=O)(=O)c2ccc3ccccc3c2)c(OC)c1,2.8,3.5,26.9*,-5.4,-3.4,2.7,13.0
CC(C)CNC(=O)OCc1cn(Cc2ccc(Cl)cc2)nn1,.,3.4,-0.4,.,.,.,.
CC1(C)CC(=O)C2=C(C1)c1c(ccc3ccccc13)NC2c1ccc(C(=O)O)cc1 (centres undefined),-2.3,14.0,-3.5,-2.7,-0.1,9.4,.
CCOc1ccc(-n2c(SCc3ccc(C#N)cc3)nnc2-c2ccco2)cc1,.,-5.8,8.9,.,.,.,.
O=C(O)CCC(=O)Nc1sc2c(c1C(=O)Nc1ccccc1)CCCCC2,-2.0,-3.0,37.5*,-0.3,-0.1,5.3,5.2
O=C(OCc1cn(Cc2ccccc2)nn1)N1CCOCC1,.,-7.5,-5.9,.,.,.,.
CCC(Sc1nc(C)cc(C)n1)C(=O)Nc1cc(C)on1 (centres undefined),1.3,-7.5,-3.7,0.9,-1.4,0.9,.
Cc1ccc(CNC(=O)C2CCN(S(=O)(=O)c3cccs3)CC2)o1,-0.9,1.7,29.0*,1.2,-2.4,23.7,4.1
CCOC(=O)C1=C(C)N=c2sc(=Cc3ccc(OCC(=O)O)cc3)c(=O)n2C1c1ccc(Cl)cc1 (centres undefined),.,-31.6,41.6*,.,-1.0,.,13.2
CCOC(=O)c1c(-c2ccc(C)o2)csc1NC(=O)CN1CCCCC1,-5.3,3.0,43.4*,-5.0,-1.9,-3.8,9.0
O=C(O)CN1C(=O)S/C(=C\c2ccc3c(c2)OCO3)C1=O,0.9,2.5,33.0*,5.8,6.7,1.9,3.6
Cc1ccc2nc(-c3ccco3)c(Cc3ccsc3)n2c1,.,3.5,35.0*,.,-2.6,.,26.7*
Cc1ccc(NC(=O)OC[C@@H]2CSCCS(=O)(=O)N2)cc1,.,0.4,-0.2,.,-10.5,.,.
O=C1N(Cc2ccccc2)c2ccccc2C12CCCc1oc(CCc3ccccc3)nc12 (centres undefined),.,-1.7,-3.8,.,.,.,.
C=CCOc1c(Br)cc(CNc2ccc3[nH]c(=O)[nH]c3c2)cc1OCC,-3.3,7.3,30.1*,-4.6,4.0,-0.4,14.7
Cc1csc(SCC(=O)Nc2c(C)n(C)n(-c3ccccc3)c2=O)n1,-1.7,5.4,-0.8,-7.3,-0.3,1.9,.
O=C(O)c1ccc(C#Cc2cccc(F)c2)cn1,.,3.5,1.1,.,.,.,.
SMILES,Fam108B inh,SIAE inh,PRMT1 inh,PAD4 FP inh,TCR-CD3 inh,PME-1 primary,PRMT1 confirm
O=C(NCC1COc2ccccc2O1)c1ccc(NC(=O)C(Cl)Cl)cc1 (centres undefined),.,-0.6,-4.9,.,.,.,.
O=C(Nc1c(-c2ccc(F)cc2)nc2ncccn12)c1ccc(F)cc1,.,-5.3,1.9,.,.,.,.
COc1ccc(N2C(=O)CS(=O)C(c3ccccc3)C2=O)cc1 (centres undefined),1.9,-2.6,95.0*,-3.1,0.0,2.0,97.2*
CCOC(=O)CC[C@@H]1CC[C@]2(CCCN(C(=O)C(C)(C)C)C2)O1,.,-3.4,-3.8,.,.,.,.
Cc1ccc(C2CC2c2n[nH]c(=S)n2-c2cccc(C)c2)cc1 (centres undefined),0.6,4.7,25.8*,-5.7,-4.4,-1.0,17.1
Cc1nc(C)c(-c2csc(Nc3ccc(S(N)(=O)=O)cc3)n2)s1,.,-9.0,3.7,.,-2.6,.,.
Cc1cc(C)nc(Sc2ncnc(N)c2[N+](=O)[O-])n1,3.5,-1.6,46.9*,0.1,-1.1,-0.5,19.0
COc1cc(OC)c(C2CC(=O)N3CN(C)CSC3=C2C#N)cc1OC (centres undefined),-5.3,4.7,42.4*,-1.5,0.0,-0.7,77.5*
Oc1sc(C=Nc2ccccc2)c2ccccc12,10.8,-2.2,1.5,-2.3,4.2,6.6,.
O=C(Nc1cccc(Cl)c1)O/N=C\c1ccncc1,1.1,-7.2,-2.5,4.1,-3.4,-4.9,.
Cc1ccc(CN2CCCCC(NC(=O)c3c(F)cccc3F)C2=O)cc1 (centres undefined),.,7.5,-1.8,.,.,.,.
O=C(CCC(=O)N1CCOc2ccccc21)N1CCN(c2ccccc2)CC1,2.8,5.2,54.8*,1.9,-3.8,3.1,6.5
N#CC1=C(N)NC(=S)C(C(N)=O)C1c1ccccc1F (centres undefined),2.2,7.0,63.9*,2.5,4.2,-10.2,34.0*
CN1CCc2c(sc(/N=C/c3ccco3)c2C(N)=O)C1,2.8,-11.7,25.3*,-0.1,0.1,-6.8,6.0
Cc1ccc(-c2csc(NC(=O)Cc3ccc(F)cc3)n2)o1,-1.9,-2.4,41.2*,-2.1,-0.8,2.1,42.8*
O=C1C(=O)N(Cc2ccc(-c3ccc(F)nc3)cc2)c2ccc(OC(F)(F)F)cc21,.,-1.3,1.9,.,.,.,.
O=C1CS/C(=C\S(=O)(=O)c2ccc(Cl)cc2)N1,0.4,-0.5,31.5*,-5.0,-4.8,-1.4,22.4*

# High-throughput results (PubChem)
